The supplement of paper PMC10849652
Targets with a hit are over-represented here; the source holds about 8,800 in all. About 0.5% of all pairs of compound and target were hits. Values without a mark were called inactive.

What was measured:
Experiment in all cases: log2 fold change, soluble protein after heating vs DMSO (PISA); higher = thermal stabilisation; K562 lysate, 10 uM; active = over 0.2 and 3.5 SD of the protein, either way, in both replicates (recomputed)
[1] = compound: CS(=O)(=O)CCNCc1ccc(-c2ccc3ncnc(Nc4ccc(OCc5cccc(F)c5)c(Cl)c4)c3c2)o1 [lapatinib]
Summary of the method: (§1)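 K562 pellets were dounce-homogenised in PBS pH 7.4 containing 1 mM MgCl2, and the crude extract, at 1 mg/mL protein, was exposed to 10 μM compound for 30 min. Aliquots were heated for 3 min across 48°C-58°C, pooled, brought to 0.5% NP-40 at 4°C and spun at 21,000xg for 90 min, with the supernatant taken as soluble protein. TMTpro 16plex LC-MS/MS with equalised channel sums quantified that protein. Values are log-two fold changes in thermal stability relative to solvent controls, taken from duplicates.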

[2] = compound: CS(=O)(=O)N1CCN(Cc2cc3nc(-c4cccc5[nH]ncc45)nc(N4CCOCC4)c3s2)CC1 [pictilisib]
Summary of the method: as §1

[3] = compound: C[C@@H](Oc1cc(-c2cnn(C3CCNCC3)c2)cnc1N)c1c(Cl)ccc(F)c1Cl [crizotinib]
Summary of the method: as §1

[4] = compound: C[C@H](C1=CC=C(C=C1)C(=O)NC2=C3C=CNC3=NC=C2)N
Summary of the method: as §1

[5] = compound: C[C@H](Nc1ncnc2nc[nH]c12)c1cc2cccc(Cl)c2c(=O)n1-c1ccccc1 [duvelisib]
Summary of the method: as §1

[6] = compound: Cc1cc(Nc2cc(CN3CCOCC3)c3nc(C)c(Cc4ccc(Cl)cc4F)n3n2)n[nH]1 [gandotinib]
Summary of the method: as §1

[7] = compound: Cc1cc(Nc2cc(N3CCN(C)CC3)nc(Sc3ccc(NC(=O)C4CC4)cc3)n2)n[nH]1 [tozasertib]
Summary of the method: as §1

[8] = compound: Cc1ccc(-n2nc(C(C)(C)C)cc2NC(=O)Nc2ccc(OCCN3CCOCC3)c3ccccc23)cc1 [doramapimod]
Summary of the method: as §1

[9] = compound: Cc1ccc(NC(=O)c2ccc(CN3CC[C@H](N(C)C)C3)c(C(F)(F)F)c2)cc1Nc1nccc(-c2cncnc2)n1 [bafetinib]
Summary of the method: as §1

[10] = compound: Cc1cccc(CC(=O)N2CCc3c2ccc(-c2cn(C)c4ncnc(N)c24)c3F)n1
Summary of the method: as §1

Chain of UniProt Q13409 (Q13409 whole entry, looked up): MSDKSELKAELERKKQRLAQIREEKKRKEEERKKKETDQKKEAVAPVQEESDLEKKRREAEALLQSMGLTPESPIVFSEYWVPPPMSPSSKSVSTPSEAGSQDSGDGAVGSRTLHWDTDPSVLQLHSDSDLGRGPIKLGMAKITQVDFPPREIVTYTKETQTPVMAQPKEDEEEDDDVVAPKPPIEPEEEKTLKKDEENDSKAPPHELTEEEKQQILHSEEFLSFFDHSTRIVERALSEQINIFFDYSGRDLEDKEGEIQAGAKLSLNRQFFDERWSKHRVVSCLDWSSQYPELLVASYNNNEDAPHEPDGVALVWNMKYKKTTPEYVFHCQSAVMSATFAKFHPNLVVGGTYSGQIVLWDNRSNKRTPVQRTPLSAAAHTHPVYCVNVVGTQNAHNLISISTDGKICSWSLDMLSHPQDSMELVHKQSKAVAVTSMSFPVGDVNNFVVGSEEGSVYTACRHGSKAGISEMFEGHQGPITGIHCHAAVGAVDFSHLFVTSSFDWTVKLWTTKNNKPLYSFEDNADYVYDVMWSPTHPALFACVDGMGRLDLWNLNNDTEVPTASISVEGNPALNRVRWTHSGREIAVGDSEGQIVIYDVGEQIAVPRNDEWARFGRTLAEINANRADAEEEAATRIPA
Chain of UniProt O43768 (O43768 whole entry, looked up): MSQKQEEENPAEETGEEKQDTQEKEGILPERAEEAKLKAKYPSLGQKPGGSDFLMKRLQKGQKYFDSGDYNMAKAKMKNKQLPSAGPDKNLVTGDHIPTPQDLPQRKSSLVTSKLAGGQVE
Chain of UniProt P51114 (P51114 whole entry, looked up): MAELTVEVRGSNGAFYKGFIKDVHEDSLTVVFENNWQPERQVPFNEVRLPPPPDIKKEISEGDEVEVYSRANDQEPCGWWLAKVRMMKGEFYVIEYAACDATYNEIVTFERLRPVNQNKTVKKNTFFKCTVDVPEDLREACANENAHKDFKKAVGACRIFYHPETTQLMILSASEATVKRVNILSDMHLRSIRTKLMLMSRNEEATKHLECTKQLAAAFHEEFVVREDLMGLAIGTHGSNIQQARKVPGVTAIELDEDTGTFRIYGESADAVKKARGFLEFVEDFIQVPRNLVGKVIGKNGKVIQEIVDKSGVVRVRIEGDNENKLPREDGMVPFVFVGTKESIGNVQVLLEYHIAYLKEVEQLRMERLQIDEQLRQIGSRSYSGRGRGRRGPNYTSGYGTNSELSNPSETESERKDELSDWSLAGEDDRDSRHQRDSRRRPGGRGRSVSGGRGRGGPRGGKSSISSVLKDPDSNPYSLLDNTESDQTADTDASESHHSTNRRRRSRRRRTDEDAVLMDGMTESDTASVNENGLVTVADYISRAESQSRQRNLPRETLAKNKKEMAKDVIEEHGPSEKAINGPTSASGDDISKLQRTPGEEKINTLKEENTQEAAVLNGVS
Chain of UniProt P57678 (P57678 whole entry, looked up): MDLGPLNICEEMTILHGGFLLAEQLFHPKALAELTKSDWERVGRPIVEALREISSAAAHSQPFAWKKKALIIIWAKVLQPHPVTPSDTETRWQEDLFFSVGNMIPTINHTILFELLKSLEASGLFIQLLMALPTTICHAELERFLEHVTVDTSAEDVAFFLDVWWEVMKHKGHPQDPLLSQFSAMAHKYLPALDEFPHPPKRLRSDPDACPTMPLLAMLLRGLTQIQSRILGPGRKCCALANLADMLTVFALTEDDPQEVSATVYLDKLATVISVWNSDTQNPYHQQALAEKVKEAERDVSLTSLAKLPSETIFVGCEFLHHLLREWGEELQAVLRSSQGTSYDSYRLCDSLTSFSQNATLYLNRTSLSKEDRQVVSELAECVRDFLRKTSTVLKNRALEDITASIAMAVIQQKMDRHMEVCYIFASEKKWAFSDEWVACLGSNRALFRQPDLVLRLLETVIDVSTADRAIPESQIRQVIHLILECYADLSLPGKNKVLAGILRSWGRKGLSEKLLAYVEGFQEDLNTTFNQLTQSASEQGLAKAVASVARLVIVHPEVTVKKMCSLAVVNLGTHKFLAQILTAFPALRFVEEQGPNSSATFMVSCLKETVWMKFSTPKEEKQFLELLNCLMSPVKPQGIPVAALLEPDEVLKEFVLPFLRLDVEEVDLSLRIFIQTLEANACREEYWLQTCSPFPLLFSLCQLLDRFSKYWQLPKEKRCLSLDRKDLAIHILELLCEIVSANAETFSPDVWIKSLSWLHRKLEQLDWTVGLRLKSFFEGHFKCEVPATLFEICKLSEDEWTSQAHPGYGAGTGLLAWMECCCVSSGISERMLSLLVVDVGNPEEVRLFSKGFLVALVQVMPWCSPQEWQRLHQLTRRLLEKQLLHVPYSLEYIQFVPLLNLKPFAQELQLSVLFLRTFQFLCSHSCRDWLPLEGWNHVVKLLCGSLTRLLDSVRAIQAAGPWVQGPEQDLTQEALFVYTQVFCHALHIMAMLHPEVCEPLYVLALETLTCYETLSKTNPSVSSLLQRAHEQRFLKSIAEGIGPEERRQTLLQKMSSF
Chain of UniProt Q9NZN4 (Q9NZN4 whole entry, looked up): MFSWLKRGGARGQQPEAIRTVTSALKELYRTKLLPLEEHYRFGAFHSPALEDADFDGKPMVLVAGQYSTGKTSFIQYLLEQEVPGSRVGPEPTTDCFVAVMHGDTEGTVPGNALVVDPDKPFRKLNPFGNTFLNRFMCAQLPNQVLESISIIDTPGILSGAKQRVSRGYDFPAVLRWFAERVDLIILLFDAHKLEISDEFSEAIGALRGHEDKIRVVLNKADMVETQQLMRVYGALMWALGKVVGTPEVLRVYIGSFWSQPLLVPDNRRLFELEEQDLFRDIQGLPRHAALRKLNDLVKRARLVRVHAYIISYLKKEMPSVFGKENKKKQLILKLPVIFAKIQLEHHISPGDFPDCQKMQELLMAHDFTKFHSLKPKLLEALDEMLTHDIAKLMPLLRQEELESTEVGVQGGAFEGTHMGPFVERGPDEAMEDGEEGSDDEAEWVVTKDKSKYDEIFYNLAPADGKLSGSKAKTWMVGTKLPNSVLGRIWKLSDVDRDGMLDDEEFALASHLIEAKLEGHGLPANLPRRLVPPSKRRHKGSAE
Chain of UniProt Q9BQS8 (Q9BQS8 whole entry, looked up): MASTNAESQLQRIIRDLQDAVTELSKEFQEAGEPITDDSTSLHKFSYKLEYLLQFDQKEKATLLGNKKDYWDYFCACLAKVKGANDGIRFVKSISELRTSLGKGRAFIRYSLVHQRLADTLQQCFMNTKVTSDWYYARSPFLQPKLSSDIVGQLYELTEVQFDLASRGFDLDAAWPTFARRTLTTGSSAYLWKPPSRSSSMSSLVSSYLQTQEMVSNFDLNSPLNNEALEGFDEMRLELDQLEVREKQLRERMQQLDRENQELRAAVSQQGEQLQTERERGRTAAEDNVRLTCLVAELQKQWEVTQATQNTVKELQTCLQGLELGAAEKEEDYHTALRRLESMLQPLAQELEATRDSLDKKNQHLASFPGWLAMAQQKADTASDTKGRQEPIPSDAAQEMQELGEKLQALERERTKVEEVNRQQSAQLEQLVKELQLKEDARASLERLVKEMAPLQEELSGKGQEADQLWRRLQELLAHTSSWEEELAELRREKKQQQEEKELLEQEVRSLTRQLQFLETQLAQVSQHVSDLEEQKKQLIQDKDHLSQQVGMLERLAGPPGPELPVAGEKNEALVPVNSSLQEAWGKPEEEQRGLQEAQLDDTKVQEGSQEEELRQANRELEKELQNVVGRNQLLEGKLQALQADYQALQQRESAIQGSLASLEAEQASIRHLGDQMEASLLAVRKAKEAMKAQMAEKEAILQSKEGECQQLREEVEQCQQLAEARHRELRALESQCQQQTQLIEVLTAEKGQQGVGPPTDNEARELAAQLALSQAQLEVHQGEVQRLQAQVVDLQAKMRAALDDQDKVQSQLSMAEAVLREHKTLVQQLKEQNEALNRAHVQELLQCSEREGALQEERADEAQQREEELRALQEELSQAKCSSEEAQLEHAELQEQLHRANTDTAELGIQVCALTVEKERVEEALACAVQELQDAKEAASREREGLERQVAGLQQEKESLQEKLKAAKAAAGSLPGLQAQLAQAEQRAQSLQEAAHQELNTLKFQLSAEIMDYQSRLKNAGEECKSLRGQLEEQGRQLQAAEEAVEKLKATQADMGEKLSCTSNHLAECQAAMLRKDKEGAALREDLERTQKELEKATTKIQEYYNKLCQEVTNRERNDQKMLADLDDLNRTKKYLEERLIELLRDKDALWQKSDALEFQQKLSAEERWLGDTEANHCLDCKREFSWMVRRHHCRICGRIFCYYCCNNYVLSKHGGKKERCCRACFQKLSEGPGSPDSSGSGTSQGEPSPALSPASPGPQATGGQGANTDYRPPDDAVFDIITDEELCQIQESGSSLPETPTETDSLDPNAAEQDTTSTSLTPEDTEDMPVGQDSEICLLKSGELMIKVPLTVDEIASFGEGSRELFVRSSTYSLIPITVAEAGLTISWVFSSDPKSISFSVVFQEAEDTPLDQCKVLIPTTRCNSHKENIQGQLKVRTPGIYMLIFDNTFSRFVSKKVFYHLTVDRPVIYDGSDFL
Chain of UniProt P60981 (P60981 whole entry, looked up): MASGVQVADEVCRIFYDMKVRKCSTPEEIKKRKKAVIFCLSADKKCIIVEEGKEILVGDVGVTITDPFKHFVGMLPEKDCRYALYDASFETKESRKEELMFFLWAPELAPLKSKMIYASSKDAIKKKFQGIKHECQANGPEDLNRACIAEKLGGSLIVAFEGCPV
Chain of UniProt A6NHQ2 (A6NHQ2 whole entry, looked up): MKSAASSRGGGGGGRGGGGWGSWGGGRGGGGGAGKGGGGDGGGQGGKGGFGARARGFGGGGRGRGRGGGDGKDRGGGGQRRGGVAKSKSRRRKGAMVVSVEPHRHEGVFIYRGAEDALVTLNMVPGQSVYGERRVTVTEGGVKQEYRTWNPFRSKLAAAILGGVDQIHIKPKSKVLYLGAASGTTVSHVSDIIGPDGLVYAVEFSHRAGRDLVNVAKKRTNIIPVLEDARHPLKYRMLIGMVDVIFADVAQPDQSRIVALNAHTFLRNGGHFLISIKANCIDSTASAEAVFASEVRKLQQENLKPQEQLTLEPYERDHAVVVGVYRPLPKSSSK

Row | Target | log2 fold change [1] | log2 fold change [2] | log2 fold change [3] | log2 fold change [4] | log2 fold change [5] | log2 fold change [6] | log2 fold change [7] | log2 fold change [8] | log2 fold change [9] | log2 fold change [10]
1 | DTYMK (UniProt P23919) | 0.026 | -0.003 | -0.042 | 0.055 | 0.023 | -0.135 | 0.01 | 0.045 | 0.007 | -0.029
2 | FNBP1L (UniProt Q5T0N5) | 0.005 | 0 | -0.039 | -0.023 | -0.115 | 0.002 | -0.003 | 0.113 | -0.089 | -0.026
3 | GABPB1 (UniProt Q06547) | -0.042 | -0.052 | 0.021 | 0.192 | 0.018 | -0.194 | -0.004 | 0.026 | -0.071 | -0.082
4 | FIBP (UniProt O43427) | -0.016 | -0.074 | -0.08 | 0.003 | 0.073 | -0.031 | 0.05 | -0.038 | -0.025 | 0.094
5 | ENSA isoform 3 (UniProt O43768) | 0.021 | 0.02 | 0.058 | 0.103 | 0.049 | -0.042 | -0.027 | -0.068 | 0.058 | -0.103
6 | EEFSEC (UniProt P57772) | -0.019 | 0.008 | -0.042 | -0.043 | 0.031 | -0.023 | 0.024 | 0.022 | -0.079 | 0.041
7 | FANCI (UniProt Q9NVI1) | -0.015 | -0.034 | -0.09 | 0.06 | 0.001 | -0.199 | 0.002 | -0.003 | -0.032 | -0.011
8 | FHOD1 (UniProt Q9Y613) | -0.018 | -0.011 | -0.014 | 0.017 | -0.023 | -0.141 | 0.008 | 0.045 | -0.063 | 0.035
9 | FBLL1 (UniProt A6NHQ2) | 0.014 | -0.076 | -0.041 | -0.277 (active) | 0.059 | 0.028 | 0.047 | -0.013 | -0.075 | 0.053
10 | FOXJ3 (UniProt Q9UPW0) | 0.039 | -0.049 | -0.053 | 0.101 | 0.035 | -0.042 | 0.021 | 0 | -0.139 | -0.003
11 | GART (UniProt P22102) | -0.008 | -0.024 | -0.017 | 0.062 | -0.014 | -0.052 | -0.004 | 0 | -0.001 | -0.026
12 | EPHX2 (UniProt P34913) | -0.031 | -0.019 | 0.061 | 0.008 | -0.031 | 0.057 | 0.116 | -0.079 | 0.131 | 0.012
13 | EXOC4 (UniProt Q96A65) | -0.038 | 0.018 | -0.044 | 0.011 | 0.024 | -0.165 | -0.028 | -0.023 | -0.056 | 0.015
14 | DSTN (UniProt P60981) | 0.01 | 0.008 | 0.007 | -0.02 | -0.001 | -0.023 | 0.031 | -0.015 | 0.057 | 0.019
15 | EEF1A1, A0A087WVQ9 | 0.028 | -0.038 | -0.02 | 0.07 | -0.021 | 0.017 | -0.08 | -0.069 | 0.068 | -0.129
16 | DYNC1I2 isoform 2 (UniProt Q13409) | 0.029 | 0.078 | -0.031 | 0.096 | 0.015 | -0.132 | 0.001 | -0.011 | -0.041 | -0.012
17 | EHD2 (UniProt Q9NZN4) | -0.047 | -0.052 | -0.033 | 0.004 | 0.026 | -0.117 | -0.004 | 0.02 | -0.063 | 0.017
18 | EMP3 (UniProt P54852) | 0 | -0.03 | -0.002 | -0.763 (active) | 0 | 0.351 (active) | -0.078 | 0.029 | -0.019 | 0.329 (active)
19 | EDC4 (UniProt Q6P2E9) | -0.025 | -0.029 | -0.01 | -0.044 | 0.016 | -0.027 | -0.016 | -0.014 | -0.043 | 0.049
20 | GEMIN4 (UniProt P57678) | -0.031 | -0.012 | -0.065 | -0.013 | 0.004 | -0.188 | -0.009 | 0.032 | -0.038 | 0.039
21 | FXR1 (UniProt P51114) | -0.026 | -0.052 | -0.006 | -0.106 | 0.023 | -0.02 | 0.008 | 0.065 | -0.03 | 0.05
22 | FIG4 (UniProt Q92562) | -0.065 | 0.12 | -0.016 | 0.039 | -0.023 | -0.099 | -0.112 | -0.067 | -0.09 | 0.058
23 | ERAL1 (UniProt O75616) | 0.075 | -0.025 | -0.035 | -0.152 | 0.014 | 0.321 (active) | 0.041 | 0.006 | -0.079 | 0.03
24 | EEF1A1P5 (UniProt Q5VTE0) | -0.006 | 0.027 | -0.026 | -0.114 | -0.098 | 0.044 | -0.001 | 0.011 | -0.017 | 0.117
25 | FASTKD2 (UniProt Q9NYY8) | -0.028 | -0.001 | -0.032 | -0.067 | 0.026 | -0.049 | -0.013 | 0.028 | -0.028 | 0.05
26 | FYCO1 isoform 4 (UniProt Q9BQS8) | -0.005 | -0.018 | -0.018 | -0.114 | 0.036 | 0.229 | 0.021 | -0.009 | -0.019 | 0.176
27 | FBRSL1, A0A3B3IRR3 |  | -0.064 | 0.086 | -0.114 | 0.035 | 0.032 | -0.105 | -0.161 | -0.089 | 0.146
